High-throughput results as filed in PubChem BioAssay.
TGFb inhibitor – inhibitors of TGF-b signaling; HepG2 CAGA-GFP TGF-b/SMAD3 reporter, GFP fluorescence, 18 h; TGF-beta stimulated, 500 pg/mL final; hit rate 1.2% among 410,000; Potency, µM (top dose mostly 46.1 µM), for the others: top-dose activity, negative = inhibition, hits mostly inhibitors; note: potency is the fitted concentration of half-maximal effect; % is set by controls: 0 for no effect and ±100 for the full control effect; nearly all actives have a fitted effect of over 65% in size
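HEPG2 CAGA-GFP reporter cells (1000/well, DMEM with 1% FBS) received compounds, then recombinant TGF-beta at 500 pg/mL final for 18 hours at 37 degrees C. Per-cell GFP summed per well was normalised to unstimulated and stimulated DMSO controls before curve fitting.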
HepG2 tox – HepG2 cytotoxicity, counter-screen for TGF-b inhibitors; hit rate 0.76% among 410,000; HepG2 CAGA-GFP viability, ATP luminescence, 18 h; Potency, µM (highest dose often 46.1 µM), inactives show top-dose activity change, negative = cytotoxicity, actives largely listed as cytotoxic; note: potency is the fitted concentration of half-maximal effect
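CellTiter-Glo luminescence gave cytotoxicity after 18 hours at 37 degrees C. The cells were HepG2 CAGA-GFP in 1% FBS DMEM, stimulated with 500 pg/mL TGF-beta after compound addition. %Activity was normalised to no-cell wells (complete cell-killing) and DMSO (no toxicity), and curves were fitted and classified.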
TDP1 cell noCPT – qHTS for Inhibitors of human tyrosyl-DNA phosphodiesterase 1 (TDP1): qHTS in cells in absence of CPT. DT40 Tdp1-/- hTDP1 cells, no CPT, ATP luminescence, 48 h. Potency, µM (series often up to 46.2 µM), for inactives: at the highest dose activity change, negative = growth inhibition, most hits filed as inhibitors. hit rate 15% among 420,000. AID 686978, 2013; note: potency is the fitted concentration of half-maximal effect; % is set by controls: 0 for no effect and ±100 for the full control effect; nearly all actives have a fitted effect of over 55% in size
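Readout: luminescence from CellTiter-Glo after 30 min in the dark at RT. Cells: DT40 Tdp1-/- with stable hTDP1, 400/well. Exposure: compounds alone, ≥48 hr, 37 °C.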
IL1B secr inh – inflammasome signaling inhibition, IL-1 beta readout; THP-1 LPS/ATP IL-1B secretion, AlphaLISA, 16 h; active compounds read low; activity change, % at 57.5 µM; hit rate 4.7% among 360,000; in the data active = activity change below about -50%; inconclusive = mostly about -30% to -49%; note: % is set by controls: 0 for no effect and ±100 for the full control effect
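Secreted IL-1B measured by AlphaLISA bead assay after 16 h compound exposure of THP-1 cells; compounds (final up to 57.5 uM) added 1 h before LPS (250 ng/mL) and ATP (1.25 mM) stimulation; lower signal means less secretion.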
TDP1 block – blocks human tyrosyl-DNA phosphodiesterase 1; Q9NUW8; recombinant TDP1, AlphaScreen DNA substrate cleavage; Potency, µM (series often up to 130 µM), for the others: at the top dose activity change, negative = inhibition, actives largely listed as inhibitors; hit rate 0.28% among 350,000; AID 485290; note: potency is the fitted concentration of half-maximal effect; % is set by controls: 0 for no effect and ±100 for the full control effect; nearly all actives have a fitted effect of over 40% in size
Target sequence (Q9NUW8 whole entry, looked up): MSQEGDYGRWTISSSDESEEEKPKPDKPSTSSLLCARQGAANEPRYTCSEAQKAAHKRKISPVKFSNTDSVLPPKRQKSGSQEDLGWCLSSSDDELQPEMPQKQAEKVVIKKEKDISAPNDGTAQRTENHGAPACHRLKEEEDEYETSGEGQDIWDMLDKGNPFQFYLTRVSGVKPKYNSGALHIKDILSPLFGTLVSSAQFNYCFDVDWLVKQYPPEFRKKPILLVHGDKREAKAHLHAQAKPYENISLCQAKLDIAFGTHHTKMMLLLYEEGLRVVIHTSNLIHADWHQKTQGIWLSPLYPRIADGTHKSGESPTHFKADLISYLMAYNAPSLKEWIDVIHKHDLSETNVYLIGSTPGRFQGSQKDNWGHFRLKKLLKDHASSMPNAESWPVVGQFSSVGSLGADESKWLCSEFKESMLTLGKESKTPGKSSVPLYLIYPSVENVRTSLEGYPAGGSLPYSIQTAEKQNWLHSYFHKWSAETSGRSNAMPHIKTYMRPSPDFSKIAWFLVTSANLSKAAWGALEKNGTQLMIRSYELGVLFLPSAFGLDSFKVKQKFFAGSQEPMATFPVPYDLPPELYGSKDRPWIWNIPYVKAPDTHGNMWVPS
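Enzyme-compound mixtures sat 15 min at room temperature, followed by a 5 min reaction with 15 nM final substrate and 10 min with AlphaScreen beads. Recombinant human Tdp1 was used at 1 nM final.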
DT40 TDP1 CPT – growth inhibition of DT40 Tdp1-/-;hTDP1 cells with camptothecin (screen for TDP1 inhibitors); chicken DT40 Tdp1-/-;hTDP1 cells + 20 nM CPT, ATP luminescence, 48 h; Potency, µM (titrated, usually from 46.2 µM), without a hit: at the top dose activity change, negative = growth inhibition, hits mostly inhibitors; hit rate 12% among 420,000; AID 686979; note: potency is the fitted concentration of half-maximal effect; % is set by controls: 0 for no effect and ±100 for the full control effect; nearly all actives have a fitted effect of over 55% in size
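Chicken DT40 Tdp1-/- cells complemented with human TDP1, 400 cells/well, exposed to compounds plus 20 nM camptothecin for at least 48 h at 37 C; viability read as ATP content by CellTiter-Glo luminescence.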
The depositor's hits bear a star; u = inconclusive; x = no result given; [ ] = another dose, or the depositor's remark. Hits are enriched below; roughly 19% of the tested compounds scored in any of these assays. Unless noted, calls come from the whole dose curve; as a rule, active = well fitted curve in the direction sought with a large enough effect; inconclusive = small, poorly fitted or top-dose-only effect, or another doubt; inactive = no such curve, though single readings can be large; an effect the other way counts as inactive or inconclusive.

SMILES	TGFb inhibitor	HepG2 tox	TDP1 cell noCPT	IL1B secr inh	TDP1 block	DT40 TDP1 CPT
O=C(Cc1ccccc1)N/N=C/c1ccc(-c2ccc([N+](=O)[O-])cc2)o1	14%	-1%	u	19	0%	-15%
Cc1ccc(C(=O)c2cn(CC(=O)NC3CCCCC3)c3nc(C)ccc3c2=O)cc1	2%	4%	u	x	0%	-27%
O=C(NC(c1ccc(Cl)cc1)c1cnccn1)C1CCN(CCOc2ccc(F)cc2)CC1 (centres undefined)	-2%	-37%	18µM*	u	x	u
COc1cccc(NC(=O)Cn2c(=O)n(-c3ccc(Cl)cc3)c(=O)c3oc4ccccc4c32)c1	u	-28%	u	x	0%	u
CC(=O)Nc1ccccc1	-7%	-20%	2%	-8	0%	-8%
COc1ccc(Nc2nccc3c2ncn3C)cc1	32%	-55%	-18%	-14	x	-16%
O=C1N(Cc2ccccc2Cl)c2ccccc2C1(O)c1c[nH]c2ccccc12 (centres undefined)	u	-114%	u	x	6%	16µM*
COc1ccc(N(CC(=O)Nc2ccc(C)cc2)S(=O)(=O)c2c(C)noc2C)cc1	2%	4%	u	-8	1%	u
Oc1ccccc1CNCCCN1CCOCC1	-16%	3%	23%	15	x	0%
COc1ccc(S(=O)(=O)NCCSCc2ccc(Cl)cc2)cc1NC(C)=O	0%	-23%	26µM*	-15	0%	u
O=C(C[C@H]1C[C@H](C(=O)N2CCCCC2)[C@@]2(CCc3ccccc3)c3[nH]c4cc(-c5ccco5)ccc4c3CCN2C1=O)NCc1ccco1	-32%	-4%	u	-51*	2%[56.1 µM]	u
CCc1nnc2c(Nc3cc(OC)c(Cl)cc3OC)nc3ccccc3n12	41%	-1%	-30%	x	2%	u
CCN(CC)CCOc1ccc2c(c1)C(=O)c1cc(OCCN(CC)CC)ccc1-2	x	x	10µM*	x	-11%[56.1 µM]	15µM*
O=C(Cn1c(-c2cccs2)cc2cc(Cl)ccc21)N1CCN(c2ccccc2F)CC1	-19%	-8%	u	x	5%	u
Cc1ccccc1OCCSc1nc2ccc(NC(=O)c3cccs3)cc2s1	-30%	-25%	18µM*	x	-7%	23µM*
N#C/C(=C/C1=C(N2CCOCC2)C(=C/c2ccccc2)/CC1)C(=O)Nc1ccccc1F	18%	0%	16µM*	21	x	13µM*
Nc1[nH]c(C(=O)c2ccccc2)c(-c2ccc(F)cc2)c1C(=O)NCCc1c[nH]c2ccccc12	x	x	23µM*	u	x	u
COc1ccc(CCCC(=O)NCC(=O)N/N=C/c2cc(Cl)ccc2OC)cc1	-29%	-27%	-20%	0	5%	2%
O=C(NCN1CCc2ccccc2C1)c1ccccc1	-11%	0%	11%	13	0%	-19%
CC1CN(CCC(=O)NC(c2cccnc2)C(F)(F)F)Cc2cc(Cl)ccc2O1 (centres undefined)	x	x	u	x	x	-13%[9.04 µM]
CC1(c2ccccc2)NC(=O)N(CC(=O)N2CCN(S(=O)(=O)c3c(F)cccc3F)CC2)C1=O (centres undefined)	-24%	-16%	-19%	7	-1%	-16%
